Shown are actives, neighbours in structure and some others; about 3.7% of the full set was active somewhere.
CHT block = inhibitors of human choline transporter CHT. B-score at 10 µM. CHT-expressing cells, membrane potential dye, choline response; active compounds read low. AID 488975, 2010. High affinity choline transporter 1 (Homo sapiens), Q9GZV3. hit rate 0.86% among 310,000;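 active means B-score over 3 SD under the library average, and starting fluorescence ratio not unusually high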;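 further: choline stimulus applied at its EC90 after an EC20 pre-addition; B-score computed on integrated fluorescence ratio after choline addition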
Target sequence (Q9GZV3 whole entry, looked up): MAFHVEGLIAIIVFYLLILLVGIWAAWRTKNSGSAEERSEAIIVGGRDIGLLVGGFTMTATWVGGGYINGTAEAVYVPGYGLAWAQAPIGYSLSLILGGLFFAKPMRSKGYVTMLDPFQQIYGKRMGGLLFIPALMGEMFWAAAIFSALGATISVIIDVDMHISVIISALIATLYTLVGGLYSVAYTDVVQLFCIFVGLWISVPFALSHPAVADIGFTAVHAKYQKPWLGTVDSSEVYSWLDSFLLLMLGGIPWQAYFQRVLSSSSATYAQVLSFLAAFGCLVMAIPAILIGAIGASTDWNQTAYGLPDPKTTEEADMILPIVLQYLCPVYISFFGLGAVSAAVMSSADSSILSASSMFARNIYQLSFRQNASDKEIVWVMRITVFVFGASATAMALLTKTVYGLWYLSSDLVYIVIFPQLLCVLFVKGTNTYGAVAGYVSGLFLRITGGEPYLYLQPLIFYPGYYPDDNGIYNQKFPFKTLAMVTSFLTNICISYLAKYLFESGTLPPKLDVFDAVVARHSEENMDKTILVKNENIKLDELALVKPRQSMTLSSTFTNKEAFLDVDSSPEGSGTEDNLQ
ANO1 block = TMEM16A chloride channel inhibitors, primary screen, cell-based, HTS; hit rate 1.2% among 310,000; HEK293 TMEM16A/YFP iodide influx fluorescence, ionomycin; Anoctamin-1 (Mus musculus), Q8BHY3; normalized B-score (activity score, 25-100; higher = stronger inhibition) at 10 µM; AID 588511, 2011;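 active means ratio plate-corrected score three or more library SD toward inhibition, starting fluorescence score within five deviations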;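 further: score derived from kinetic fluorescence span divided by baseline fluorescence per well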
Kir21 block = inhibitors of mouse Kir2.1 inward-rectifier potassium channel. HEK293-Kir2.1, FluxOR thallium flux fluorescence; active compounds read low. B-score at 10 µM. hit rate 0.85% among 310,000;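 active means fluorescence ratio B-score at or below minus 3 SD of library scores, with starting-brightness B-score within 2 SD, cut at about -4.2 in these data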;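 further: channel flux triggered by added potassium and thallium sulfate stimulus; B-score of peak minus minimum fluorescence over baseline after thallium stimulus; more negative B-score means stronger Kir2.1 block with less thallium influx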
TMEM16A act = TMEM16A chloride channel activators or potentiators, primary screen, cell-based, HTS; Anoctamin-1 (Mus musculus), Q8BHY3; HEK293 TMEM16A/YFP-H148Q/I152L, iodide quench fluorescence; active compounds read low; B-score at 10 µM; hit rate 0.3% among 340,000; AID 623877, 2012;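 active means fluorescence-ratio B-score plate-corrected deviation score at least 3 library SD below zero, with starting fluorescence score within 5 deviations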;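 further: channel opened by trigger with iodide after compound preincubation; score built on the fluorescence ratio of max minus min over baseline; more negative score means more quench and so TMEM16A activation or potentiation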
CHT allo act = CHT positive allosteric modulators, primary screen, cell-based, membrane potential dye, choline EC20; B-score at 10 µM; CHT-expressing cells; active compounds read high; LV-AA mutant CHT in HEK293 cells; hit rate 0.49% among 310,000;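 active means initial fluorescence not abnormally high and integrated response B-score, plate-corrected, over 3 SD above library mean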
GPR7 antagonist = GPR7 receptor antagonists, primary screen, cell-based, fluorescence, single concentration; AID 1861, 2009; hit rate 1.1% among 290,000; inhibition, % at 4.4 µM; GPR7-expressing cells, fluorescence antagonist assay; in the data active means inhibition above about 16%, passing the limit was not always enough;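 further: cells stimulated with the agonist NPW; 0% = agonist with vehicle and 100% = vehicle without agonist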
CHT act confirm = CHT activators, confirmation, cell-based, membrane potential dye, duplicate; activation, % at 10 µM; shares compounds with CHT allo act; CHT-expressing cells, membrane potential dye fluorescence (FDSS); % of choline EC20–EC90 response window; HEK293 expressing CHT LV-AA mutant; choline added at its EC20; hit rate 91% among 2,500;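 active means primary screen active, with duplicate mean activation above negative control mean plus 3 SD, cut at about 11% in these data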
HEK293 MP dye = membrane potential response in parental HEK293 cells, counter-screen for CHT activator project, cell-based, membrane potential dye; shares compounds with CHT allo act; membrane potential dye fluorescence (FDSS); measured after EC20 choline addition; ratio readout change at 10 µM, hits read low; hit rate 62% among 2,500;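 active means duplicate-averaged ratio beyond 3 SD from buffer wells, up or down, though filed actives are nearly all decreases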
Active calls of the source: *; i = inactive; . = not tested or not shown.

SMILES	CHT block	ANO1 block	Kir21 block	TMEM16A act	CHT allo act	GPR7 antagonist	CHT act confirm	HEK293 MP dye
O=c1ccn(Cc2ccccc2)cc1	i	i	0.52	i	i	.	.	.
CCCCCCn1c(CN2CCN(C)CC2)nc2c1c(=O)n(C)c(=O)n2C	i	i	1.21	i	9.47*	-6.0	60.8*	-46.3*
Cc1cccc(Oc2nccc(C(F)(F)F)c2C(=O)Nc2ccc(F)cc2F)c1	i	i	-0.14	i	i	-14.0	.	.
Cc1ccc(-c2cn(-c3ccc(OC(F)F)cc3)c3[n+]2CCCCC3)cc1	i	i	0.68	i	i	16.6	57.1*	i
CCOC(=O)c1sc2nc(SCC#N)n(CCCN3CCCC3=O)c(=O)c2c1C	i	i	-0.83	i	i	1.2	21.3*	i
Cc1ccc(CCC(=O)Nc2ccccc2C(=O)O)o1	i	i	0.39	i	i	-3.3	.	.
CCOc1ccc(CCNC(=O)c2ccc(S(=O)(=O)N3CCCC3)cc2)cc1OCC	i	i	0.11	i	i	.	.	.
O=C(O)c1cccc(N2C(=O)c3ccc(Oc4ccc(Cl)cc4)cc3C2=O)c1	i	i	-1.01	i	i	-13.5	.	.
CNC(=O)/C(C#N)=C/c1c(N2CCN(C)CC2)nc2c(C)cccn2c1=O	i	i	1.4	i	i	-5.3	57.9*	-56.1*
Cc1ccc(S(=O)(=O)N2CCOCC2)cc1C(=O)NC1CCSc2ccccc21 (stereo unspecified)	i	i	-1.08	i	i	0.0	.	.
O=Cc1ccc(OCC(=O)Nc2ccccc2C(F)(F)F)cc1	i	i	0.49	i	i	9.2	.	.
CC(C)(C)c1cc(C2=CSC3=NCCN23)cc(C(C)(C)C)c1O	i	i	-0.88	i	i	13.3	.	.
Cc1cccc2nc(-c3cccnc3)c(NCCC(C)C)n12	i	i	-0.64	i	i	-3.0	40.7*	i
CC[C@@H](C)[C@H](CN[C@H](CNC)C(C)C)NC[C@@H](C)c1ccc(CC(C)C)cc1	i	i	-8.85*	i	i	35.1	0.4	i
O=CN/N=C/c1c(O)ccc2ccccc12	i	i	-4.11	i	i	-7.0	.	.
Cn1c(CCN2CCCCC2)nc2cc([N+](=O)[O-])ccc21	i	i	0.41	i	8.54*	-11.1	58.2*	-62.4*
CCCCN(Cc1ccco1)C(=O)C1CCCN(c2ncnc3c2nc2n3CCCCC2)C1 (stereo unspecified)	i	i	0.08	i	i	-12.2	17.6*	i
O=S(=O)(c1ccc(C2=CSC3=NCCN23)cc1)N1CCOCC1	i	i	-0.78	i	6.32*	-7.1	36.3*	-40.3*
Cn1ccnc1SCC(=O)Nc1ccc(F)c([N+](=O)[O-])c1	i	i	0.17	i	i	-7.0	.	.
O=C(COC(=O)C1=COCCO1)Nc1ccc(Br)cc1Br	.	.	.	i	.	.	.	.
CCc1ccc(C2=CSC3=NCCN23)cc1	i	i	0.63	i	i	-6.2	.	.
Cc1ccccc1Nc1nnc(SCC(=O)c2c(N)n(C3CC3)c(=O)[nH]c2=O)s1	.	.	.	i	.	.	.	.
Cn1cc([C@@H]2C[C@H]3CN(Cc4cccc(Cl)c4)C(=O)[C@]34CCCN24)c(-c2ccccc2)n1	i	i	-1.87	i	i	15.4	18.6*	i
CSc1ccc(S(=O)(=O)NCC(=O)OCC(=O)N2CCC(C)CC2)cc1[N+](=O)[O-]	.	.	.	i	.	.	.	.
CN1CCN(CCCNC(=O)c2cn(C)c3ccc(S(=O)(=O)N(C)C)cc3c2=O)CC1	i	i	.	i	6.87*	-2.9	41.3*	-22.7*
SMILES	CHT block	ANO1 block	Kir21 block	TMEM16A act	CHT allo act	GPR7 antagonist	CHT act confirm	HEK293 MP dye
Cc1ccccc1NC(=O)C1CCCN(C(=O)Nc2ccc(F)cc2)C1 (stereo unspecified)	i	i	0.16	i	i	-12.1	.	.
COc1cccc(CNC(=O)CCS(=O)(=O)Cc2ccc(C)cc2)c1	i	i	0.77	i	i	-4.3	.	.
COC(=O)/C(C#N)=C/c1c(N2CCN(C)CC2)nc2ccccn2c1=O	i	i	1.15	i	7.3*	-10.9	47.9*	-55.6*
CC(C)n1cnc2c(Nc3cccc(Cl)c3)nc(NCCCO)nc21	i	i	1.03	i	i	.	8.8	i
CC(=O)Oc1ccccc1/C=C/c1ccc2ccccc2[n+]1C	i	i	1.09	i	6.85*	-3.1	47.7*	-41.9*
Cc1ccccc1Nc1c(F)c(F)c(F)c(F)c1C(=O)O	i	i	-1.21	i	i	-5.0	.	.
COc1ccc(OC)c(S(=O)(=O)Nc2cc3c(cc2N2CCCC2)n(C)c(=O)c(=O)n3C)c1	i	i	-1.03	i	7.23*	-9.1	53.0*	-59.8*
Oc1ccccc1N=Nc1nc(-c2ccccc2)c(-c2ccccc2)[nH]1	i	i	-0.06	i	i	0.5	-0.5	i
COc1ccc(C2Nc3ccccc3C(=O)N2c2ccc(C)cc2)cc1Cn1nnc2ccccc21 (stereo unspecified)	i	i	-1.06	i	i	15.9	10.3*	i
Cn1c(=O)[nH]c2ccc([N+](=O)[O-])nc21	i	i	0.02	i	i	-1.8	.	.
CCN(CC)CCNC(=S)Nc1ccc2nc(N3CCN(C)CC3)cc(C)c2c1	i	i	-0.02	i	i	1.1	45.1*	-24.1*
O=C(/C=C/c1ccc(Cl)cc1)NCCSc1ccccc1	i	i	0.91	i	i	-6.4	.	.
Cc1nn(C)c(Oc2cccc(Cl)c2)c1C(=O)Nc1ccc(F)cc1F	i	i	-0.14	i	i	-7.1	29.8*	i
CCCOC(=O)C[N+](C)(C)CCOC1CC2CCC1(C)C2(C)C (stereo unspecified)	i	i	-0.06	i	i	7.3	.	.
c1ccc(CN2CCC(Nc3nc(-c4cccs4)nc4ccccc34)CC2)cc1	i	i	-1.01	i	i	20.5*	22.9*	-48.4*

Screening results deposited in PubChem by several laboratories.
